# High-throughput results (PubChem)
# In the library only some 17% were active in any assay of this set; here they are far more common.
# HT1080-NT tox: kills 2HG-producing HT-1080-NT fibrosarcoma cells; HT-1080-NT fibrosarcoma viability, CellTiter-Glo ATP luminescence, 48 h; Potency, µM (highest dose often 46.1 µM), without a hit: at the highest dose activity, negative = less viability, actives largely listed as cytotoxic; 360,000 tested, 1.6% active;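 further: NT is the 2HG producing partner of a matched IDH1 knockdown line; 0% = DMSO-treated cells and -100% = media-only wells without cells; nearly all actives have a fitted effect of over 55% in size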
#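 Compounds were tested in concentration-response format on HT-1080-NT cells for 48 hours at 37 degrees C. Cell viability came from CellTiter-Glo luminescence; curves were classified by r2, response magnitude and activity.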
# HepG2 tox: HepG2 cytotoxicity, counter-screen for TGF-b inhibitors. HepG2 CAGA-GFP viability, ATP luminescence, 18 h. Potency, µM (top dose mostly 46.1 µM), for inactives: at the top dose activity change, negative = cytotoxicity, hits mostly cytotoxic. 410,000 tested, 0.76% active. AID 588856
#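 CellTiter-Glo luminescence gave cytotoxicity after 18 hours at 37 degrees C. The cells were HepG2 CAGA-GFP in 1% FBS DMEM, stimulated with 500 pg/mL TGF-beta after compound addition. %Activity was normalised to no-cell wells (complete cell-killing) and DMSO (no toxicity), and curves were fitted and classified.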
# TGFb inhibitor: inhibitors of TGF-b signaling. HepG2 CAGA-GFP TGF-b/SMAD3 reporter, GFP fluorescence, 18 h; TGF-beta stimulated, 500 pg/mL final. Potency, µM (top dose mostly 46.1 µM), inactives show at the highest dose activity, negative = inhibition, most hits filed as inhibitors. 410,000 tested, 1.2% active. AID 588855; further: on the % scale 0 is the no-effect control and ±100 the full control effect; nearly all actives have a fitted effect of over 65% in size
#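 HEPG2 CAGA-GFP reporter cells (1000/well, DMEM with 1% FBS) received compounds, then recombinant TGF-beta at 500 pg/mL final for 18 hours at 37 degrees C. Per-cell GFP summed per well was normalised to unstimulated and stimulated DMSO controls before curve fitting.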
# HT1080 IDH1KD tx: kills HT-1080 cells with IDH1 knockdown; HT-1080 IDH1 knockdown viability, ATP luminescence, 48 h; Potency, µM (titrated, usually from 46.1 µM), for inactives: at the highest dose activity, negative = toxicity, most hits filed as cytotoxic; AID 686971; 360,000 tested, 2% active;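 further: 0% = DMSO wells and -100% = cell-free medium wells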
#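 Viability of IDH1-knockdown HT-1080 fibrosarcoma cells was assessed by CellTiter-Glo after 48 h at 37 °C with titrated compound; concentration-effect curves were classified by fit quality and response size.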
# TDP1 cell CPT: growth inhibition of DT40 Tdp1-/-;hTDP1 cells with camptothecin (screen for TDP1 inhibitors) | chicken DT40 Tdp1-/-;hTDP1 cells + 20 nM CPT, ATP luminescence, 48 h | Potency, µM (top dose mostly 46.2 µM), for inactives: at the highest dose activity change, negative = growth inhibition, hits mostly inhibitors | 420,000 tested, 12% active | AID 686979; further: on the % scale 0 is the no-effect control and ±100 the full control effect; nearly all actives have a fitted effect of over 55% in size
#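 Chicken DT40 Tdp1-/- cells stably complemented with human TDP1 were seeded at 400 cells/well in medium containing 20 nM camptothecin, exposed to pin-transferred compounds, and grown at 37 °C for at least 48 hr. Viability was read as ATP luminescence.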
# TDP1 cell noCPT: qHTS for Inhibitors of human tyrosyl-DNA phosphodiesterase 1 (TDP1): qHTS in cells in absence of CPT; DT40 Tdp1-/- hTDP1 cells, no CPT, ATP luminescence, 48 h; Potency, µM (doses to about 46.2 µM), for the others: top-dose activity change, negative = growth inhibition, most hits filed as inhibitors; 420,000 tested, 15% active; AID 686978, 2013; further: on the % scale 0 is the no-effect control and ±100 the full control effect; nearly all actives have a fitted effect of over 55% in size
#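 Compound effects on proliferation are scored in DT40 Tdp1-/-;hTDP1 cells in the absence of CPT. ATP levels (CellTiter-Glo luminescence) are recorded after a ≥48 hr, 37 °C incubation.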
# * = called active by the depositor; ? = inconclusive; . = no result shown; [ ] = remark or other dose. The call rests on the fitted dose curve; in most records, active means well fitted curve in the direction sought with a large enough effect; inconclusive means small, poorly fitted or top-dose-only effect, or another doubt; inactive means no such curve, though single readings can be large; an effect the other way counts as inactive or inconclusive. Potency means the concentration at half of the fitted maximal effect.
SMILES,HT1080-NT tox,HepG2 tox,TGFb inhibitor,HT1080 IDH1KD tx,TDP1 cell CPT,TDP1 cell noCPT
Cc1ccc(S(=O)(=O)C(NC(=O)c2ccccc2)=C(Cl)Cl)cc1,?,-29.2%,-22.4%,?,23.1µM*,13µM*
O=C(Nc1ccc(Cl)cn1)c1ccc(COc2ccccc2Br)o1,-15.5%,-18.9%,?,-29.7%,?,?
CC(C)(C)c1ccc(-c2n[nH]c(=S)n2Cc2ccccc2)cc1,?,12.6µM*,?,?,?,11.6µM*
CCN(CC)CC(O)CCCCCCCCC(=O)OC (stereo not drawn),6.7%,14.9%,20.1%,5.6%,1.3%,-7.7%
O=C(COC(=O)CSc1ccc(Cl)cc1)Nc1ccc2[nH]c(=O)[nH]c2c1,-8.4%,-4.5%,-18.7%,-2.0%,-8.0%,?
Cn1c(=O)oc2cc(S(=O)(=O)NCCC(=O)Nc3ccc(F)cc3F)ccc21,.,5.6%,?,.,-6.6%,-13.6%
Cc1ccc(CCNS(=O)(=O)c2ccc3c(c2)C(C(C)C)C(=O)N3)cc1 (stereo not drawn),.,-40.3%,?,.,?,20.6µM*
CCOc1cc(C(=O)NCCc2csc(-c3ccc(C)cc3)n2)cc(OCC)c1OCC,.,-7.1%,?,.,?,16.4µM*
CC(O)(COc1ccccc1)c1ccc2c(c1)CN(Cc1cccnc1)CCO2 (stereo not drawn),.,.,.,.,20.1%[9.04 µM],-14.1%
CC(C)c1ccc(NC(=O)Nc2nc(C(N)C3CCCCC3)cs2)cc1 (stereo not drawn),?,10µM*,22.4µM*,20.6µM*,?,?
COCCNC(=S)NN=C1CCC(c2ccccc2)CC1 (stereo not drawn),-9.6%,2.3%,1.2%,-15.0%,?,5.17µM*
O=C(Nc1ccc(Cl)c(Cl)c1)Nc1nnc(CSc2ccccc2)s1,-4.2%,-4.7%,?,-0.9%,2.59µM*,5.17µM*
CC(C)CN(C(=O)COC(=O)CSc1ccc(Br)cc1)C1CCS(=O)(=O)C1 (stereo not drawn),4.6%,-10.4%,0.0%,6.9%,-3.0%,0.0%
COCCNc1nc(Oc2ccc(NC(C)=O)cc2)c2sc(-c3ccccc3)cc2n1,?,-57.9%,?,-6.1%,?,?
O=C(O)c1ccccc1C(=O)Nn1cnnc1,2.9%,-2.4%,-6.8%,11.9%,-2.5%,10.1%
CCc1ccccc1NC(=O)Cn1nc(C)c2nn(-c3ccc(Cl)cc3)c(C)c2c1=O,.,8.8%,-7.3%,.,?,14.6µM*
CCOC(=O)Cn1cc(/C=C(\C#N)C(=O)N2CCOCC2)c2ccccc21,8.5%,4.3%,0.2%,9.1%,0.5%,-10.8%
O=S1(=O)C=C(SCc2ccc(Cl)c(Cl)c2)Nc2ccccc21,?,-1.8%,?,?,23.1µM*,?
CN(C)CCCN(C(=O)c1ccc(C(=O)c2ccccc2)cc1)c1nc2cc3c(cc2s1)OCCO3,?,-89.3%,14.1µM*,?,-29.5%,-19.8%
CS(=O)(=O)CCCCN=C=S,.,.,.,.,?,18.4µM*
CCCc1[nH]n(-c2nc3ccccc3s2)c(=O)c1C=NCC(C)C,-14.5%,14.4%,4.4%,-10.5%,?,23.1µM*
CC1CCN(CC(=O)Nc2ccc(S(=O)(=O)N3C(C)CCCC3C)cc2)CC1 (stereo not drawn),-13.4%,-2.1%,0.2%,11.9%,?,14.6µM*
Cc1ccc(OCC(=O)N2CCCC(CO)(CCOc3ccccc3)C2)cc1 (stereo not drawn),-15.2%,-42.2%,?,-22.5%,-10.6%,?
COc1ccccc1N1CCN(C(c2cccs2)c2nnnn2C2CCCC2)CC1 (stereo not drawn),4.7%,4.0%,?,-0.7%,?,?
CCn1c(C)cc(/C=C2\NC(=O)N(Cc3ccc(Cl)cc3)C2=O)c1C,0.6%,-9.2%,-4.3%,?,-14.2%,?
SMILES,HT1080-NT tox,HepG2 tox,TGFb inhibitor,HT1080 IDH1KD tx,TDP1 cell CPT,TDP1 cell noCPT
CS(=O)(=O)c1ccc(C(=O)OCc2nnc(-c3ccc(Cl)cc3)o2)cc1[N+](=O)[O-],?,-82.9%,?,18.4µM*,3.26µM*,4.61µM*
Cc1ccc(NC(=O)C(=O)NCC2OCCc3ccccc32)cc1 (stereo not drawn),6.3%,17.1%,18.2%,12.1%,-24.8%,2.2%
CC1(C(=O)Nc2cccc(C#N)c2)CCN1C(=O)c1ccccc1CCc1ccccc1 (stereo not drawn),-22.5%,-32.1%,?,-22.5%,?,23.1µM*
Cc1ccc(-c2c[n+](CC(=O)OCc3ccccc3)c3n2CCC3)cc1,22.7%,-3.2%,5.7%,17.5%,-16.7%,-26.9%
O=C1NC(=O)C2(CCCc3c([N+](=O)[O-])cccc32)N1 (stereo not drawn),4.8%,-25.2%,3.9%,0.1%,23.0%,-3.7%
Cn1c(=O)n(C)c2cc(NC(=O)Cc3ccccc3[N+](=O)[O-])ccc21,-0.4%,-7.0%,-8.1%,-2.8%,4.0%,?
CCOc1ccc(C(C)(C)C)cc1S(=O)(=O)n1nc(C)cc1C,-0.1%,-17.5%,4.1%,-0.7%,?,11.2µM*
CCN(Cc1ccc2c(c1)OCO2)C(=O)/C=C/c1cccc(Br)c1,-13.3%,9.2%,11.8%,-14.4%,-1.6%,?
CCOC(=O)N1CCC(NS(=O)(=O)c2ccc(C)cc2)CC1,-2.5%,9.1%,12.7%,0.1%,-26.0%,?
O=C(c1cc(COc2ccc3ncccc3c2)on1)N1CCCC(O)C1 (stereo not drawn),-1.0%,-11.9%,-7.3%,-2.5%,?,20.6µM*
COc1ccc(/C(C)=N/NC(=O)c2ccncc2)cc1[N+](=O)[O-],-8.2%,1.1%,-1.5%,1.4%,1.6%,-3.9%
COc1ccc(-c2noc(CCC(=O)Nc3ccc(C)c(C)c3)n2)cc1,?,-29.2%,-15.3%,?,-26.6%,-25.2%
CN1CCN(c2ncc3nc(-c4cn(C)c5ccccc45)c(=O)n(C[C@H]4CCCO4)c3n2)CC1,.,.,.,.,20.6µM*,?
C/C(CC(=O)Nc1ccc2c(c1)OCCO2)=N\NC(=O)c1ccccn1,6.0%,-13.3%,2.1%,-0.9%,1.4%,8.8%
Cc1noc(-c2ccc(NCc3ccccc3)c([N+](=O)[O-])c2)n1,.,-5.6%,-10.1%,.,18.4µM*,?
COc1ccc(CC(=O)NCCc2csc(-c3ccc(Cl)cc3)n2)cc1,.,-6.2%,?,.,18.4µM*,16.4µM*
